Records with an inconclusive call do not appear. Where a call stands in place of a potency, no number is given. Unmarked numbers belong to inactive results. Active and inactive are the calls of the source. Unless noted, calls follow the shape of the dose curve; as a rule, active = well fitted curve in the direction sought with a large enough effect in the repeat runs; inconclusive = weak or mixed curves; inactive = no such curve, though single readings can be large; an effect the other way counts as inactive or inconclusive.
Assays:
[1] = target: Aryl hydrocarbon receptor (Homo sapiens) (UniProt P35869); assay: qHTS assay to identify small molecule that activate the aryl hydrocarbon receptor (AhR) signaling pathway (AID 743085);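 also: HG2L7.5c1 human HepG2 liver cells with stably integrated DRE-driven firefly reporter; series mostly up to about 70 µM; nearly all actives have a fitted effect of over 15% in size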
Sequence of Aryl hydrocarbon receptor (Homo sapiens) (P35869 whole entry, looked up): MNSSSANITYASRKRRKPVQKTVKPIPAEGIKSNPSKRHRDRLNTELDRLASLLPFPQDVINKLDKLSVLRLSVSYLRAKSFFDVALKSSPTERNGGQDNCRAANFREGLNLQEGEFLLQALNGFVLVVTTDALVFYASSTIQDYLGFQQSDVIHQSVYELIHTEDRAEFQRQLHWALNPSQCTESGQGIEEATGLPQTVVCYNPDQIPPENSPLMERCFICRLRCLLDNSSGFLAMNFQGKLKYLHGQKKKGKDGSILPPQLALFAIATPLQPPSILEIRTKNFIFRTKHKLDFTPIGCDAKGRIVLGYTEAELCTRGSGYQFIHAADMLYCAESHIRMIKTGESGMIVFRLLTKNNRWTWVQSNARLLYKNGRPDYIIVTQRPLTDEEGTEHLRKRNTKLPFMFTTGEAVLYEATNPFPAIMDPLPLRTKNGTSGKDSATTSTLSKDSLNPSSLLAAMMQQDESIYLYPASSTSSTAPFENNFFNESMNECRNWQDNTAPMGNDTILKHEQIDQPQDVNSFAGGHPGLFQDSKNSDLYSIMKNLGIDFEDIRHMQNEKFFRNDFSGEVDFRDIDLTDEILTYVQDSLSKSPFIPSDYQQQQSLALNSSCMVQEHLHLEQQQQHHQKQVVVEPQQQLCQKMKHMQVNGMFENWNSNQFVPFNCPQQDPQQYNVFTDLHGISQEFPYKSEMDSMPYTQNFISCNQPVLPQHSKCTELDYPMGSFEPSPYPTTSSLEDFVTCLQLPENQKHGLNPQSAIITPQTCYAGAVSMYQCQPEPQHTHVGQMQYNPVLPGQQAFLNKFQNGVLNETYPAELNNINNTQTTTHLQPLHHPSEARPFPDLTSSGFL
In short: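 Luminescence read-out: ONE-Glo reagent, 30 min at room temperature, in HG2L7.5c1 HepG2 reporter cells treated 24 h at 37C. Viability was measured beforehand by CellTiter-Fluor fluorescence after 30 min at 37C.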

[2] = qHTS assay to identify small molecule that activate the aryl hydrocarbon receptor (AhR) signaling pathway - cell viability counter screen (AID 743086); also: nearly all actives have a fitted effect of over 45% in size; also: potency is read from the fitted curve at half-maximal effect
In short: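 HepG2-AhR-luc (HG2L7.5c1) cells, 4000/well, were preincubated 5 h at 37C, exposed to compound in qHTS format for 24 hr at 37C, then given CellTiter-Fluor for 30 min; viability was read as fluorescence in the reporter wells.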

[3] = qHTS assay for small molecule agonists of the antioxidant response element (ARE) signaling pathway - cell viability counter screen (AID 743203; calls by dose curve; also: nearly all actives have a fitted effect of over 55% in size; also: potency is read from the fitted curve at half-maximal effect)
In short: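 ARE-bla HepG2 cells were plated, rested 5 h at 37C/5% CO2, then exposed to compounds in DMSO for 16 h. Viability was read as CellTiter-Glo luminescence after 30 min at room temperature, in the same wells as the ARE screen.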

[4] = qHTS assay for small molecule activators of the heat shock response signaling pathway - cell viability counter screen (AID 743209); also: nearly all actives have a fitted effect of over 50% in size
In short: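 HSE-bla HeLa cells plated overnight, then exposed to Tox21 compounds (23 nL in DMSO) for 5 h at 37 C. After the bla reporter read, CellTiter-Glo was added in the same wells and luminescence read after 30 min at room temperature.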

[5] = qHTS assay to identify aromatase inhibitors - cell viability counter screen (AID 743084);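 also: cells stimulated with testosterone during compound exposure; nearly all actives have a fitted effect of over 55% in size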; also: potency is read from the fitted curve at half-maximal effect
[6] = qHTS assay for small molecule activators of the heat shock response signaling pathway (AID 743210; active = well fitted activation curve with a large enough effect in the signal ratio in the repeat runs, with a control signal flat, not every such curve was filed as active; the % refers to the signal ratio; also: series mostly up to about 63 µM)
In short: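 HSE-bla HeLa cells (beta-lactamase reporter under heat shock response elements) were exposed to compounds for 5 h at 37 C, then loaded with LiveBLAzer B/G FRET substrate for 2.5 h at room temperature before fluorescence reading.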

[7] = target: Peroxisome proliferator-activated receptor gamma (Homo sapiens) (UniProt P37231); assay: qHTS assay to identify small molecule agonists of the peroxisome proliferator-activated receptor gamma (PPARg) signaling pathway (AID 743094; active = well fitted activation curve with a large enough effect in the signal ratio in the repeat runs, not every such curve was filed as active; the % refers to the signal ratio; also: potency is read from the fitted curve at half-maximal effect)
Sequence of Peroxisome proliferator-activated receptor gamma (Homo sapiens) (P37231 whole entry, looked up): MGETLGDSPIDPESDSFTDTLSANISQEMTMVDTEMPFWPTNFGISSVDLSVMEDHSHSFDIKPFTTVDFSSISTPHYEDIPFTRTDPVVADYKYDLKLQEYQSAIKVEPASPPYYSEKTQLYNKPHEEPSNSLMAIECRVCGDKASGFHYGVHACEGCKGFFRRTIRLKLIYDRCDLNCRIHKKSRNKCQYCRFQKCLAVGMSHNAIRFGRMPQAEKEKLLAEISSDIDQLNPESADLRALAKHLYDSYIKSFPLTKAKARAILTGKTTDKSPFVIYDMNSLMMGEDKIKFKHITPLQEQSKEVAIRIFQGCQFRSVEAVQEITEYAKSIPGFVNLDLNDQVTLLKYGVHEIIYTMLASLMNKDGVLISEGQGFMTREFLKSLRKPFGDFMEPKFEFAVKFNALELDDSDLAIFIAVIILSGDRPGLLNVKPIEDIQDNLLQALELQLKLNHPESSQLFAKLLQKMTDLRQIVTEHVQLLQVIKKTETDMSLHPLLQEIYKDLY
In short: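 GeneBLAzer PPARg UAS-bla HEK293H cells were plated, rested 5 h, then exposed to compounds for 17 h at 37C. Beta-lactamase activity was read by LiveBLAzer B/G FRET substrate fluorescence after 1 h at room temperature.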

[8] = qHTS assay to identify small molecule antagonists of the peroxisome proliferator-activated receptor gamma (PPARg) signaling pathway - cell viability counter screen (AID 743194); also: nearly all actives have a fitted effect of over 55% in size
In short: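 PPARg-UAS-bla HEK293H cells were plated, rested 5 h at 37 C, then treated with compounds plus rosiglitazone (50 nM final) for 17 h at 37 C; viability was then read by CellTiter-Glo luminescence after 30 min at room temperature.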

[9] = target: Peroxisome proliferator-activated receptor gamma (Homo sapiens) (UniProt P37231); assay: qHTS assay to identify small molecule antagonists of the peroxisome proliferator-activated receptor gamma (PPARg) signaling pathway (AID 743191; calls by dose curve; also: series mostly up to about 63 µM; nearly all actives have a fitted effect of over 30% in size)
In short: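 GeneBLAzer PPARg UAS-bla HEK293H cells carrying a UAS-driven beta-lactamase reporter were plated at 3000 cells/well, preincubated 5 h at 37C, then given compound for 17 h at 37C; LiveBLAzer B/G FRET substrate was read after 1 h at room temperature.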

[10] = qHTS assay for small molecule agonists of the antioxidant response element (ARE) signaling pathway (AID 743202; active = well fitted activation curve with a large enough effect in the signal ratio in the repeat runs, not every such curve was filed as active; the % refers to the signal ratio; also: potency is read from the fitted curve at half-maximal effect)
In short: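 Read-out: LiveBLAzer B/G FRET substrate fluorescence after 2 h at room temperature, following 16 h compound treatment at 37 C of HepG2 cells carrying an ARE-driven beta-lactamase reporter.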

Row | SMILES | Potency [1] | Potency [2] | Potency [3] | Potency [4] | Potency [5] | Potency [6] | Potency [7] | Potency [8] | Potency [9] | Potency [10]
1 | O=C(O)c1ccc(-n2nc(-c3ccccc3O)nc2-c2ccccc2O)cc1 | inactive | inactive | inactive | inactive |  |  |  |  |  | 
2 | O=C(O)C1(C(=O)Nc2ccc(Cl)cc2Cl)CC1 |  | inactive | inactive | inactive | inactive | inactive |  |  |  | 
3 | CCO[C@H](Cc1ccc(OCCc2ccc(OS(C)(=O)=O)cc2)cc1)C(=O)O |  |  | inactive |  | inactive | inactive | 0.12 µM (active) | inactive |  | 
4 | Cc1ccc(N=Nc2c(O)c(C(=O)O)cc3ccccc23)c(S(=O)(=O)O)c1 |  |  | inactive | inactive | 6.65 µM (active) | inactive | inactive | inactive | inactive | 
5 | CC(C)Nc1ccc(NC(C)C)c2c1C(=O)c1ccccc1C2=O |  | inactive |  | inactive | inactive | inactive | inactive | inactive |  | 
6 | O=[N+]([O-])c1ccc(NCCO)c(OCCO)c1 | inactive |  | inactive | inactive |  | inactive | inactive | inactive | inactive | inactive
7 | CN1CCC(N(Cc2cccs2)c2ccccc2)CC1 |  |  | inactive |  | inactive |  | inactive | inactive |  | 
8 | Cc1nn(C)c(Oc2ccccc2)c1/C=N/OCc1ccc(C(=O)OC(C)(C)C)cc1 | inactive | inactive |  |  |  | inactive | inactive | inactive |  | 
9 | CCC(C)(C)CC |  | inactive | inactive |  |  |  |  | inactive |  | inactive
10 | C/C=C(/C(=C/C)c1ccc(OC(C)=O)cc1)c1ccc(OC(C)=O)cc1 |  |  | inactive | inactive |  |  |  |  |  | 13.3 µM (active)
11 | CCOC(=O)C(O)c1ccccc1 (stereo unspecified) |  |  | inactive | inactive |  | inactive |  | inactive | inactive | inactive
12 | Nc1ccc([N+](=O)[O-])c(C(F)(F)F)c1 |  |  | inactive | inactive |  | inactive |  | inactive | inactive | inactive
13 | C[C@@H]1C[C@H]2[C@@H]3CCC4=CC(=O)C=C[C@]4(C)[C@@]3(F)[C@@H](O)C[C@]2(C)[C@@]1(O)C(=O)COC(=O)c1ccncc1 |  |  | inactive | inactive |  | inactive |  | inactive | inactive | 
14 | CN1Cc2cc(C(=O)N3CCC(C4CCNCC4)CC3)ccc2NC(CC(=O)O)C1=O (stereo unspecified) |  |  | inactive | inactive |  | inactive |  | inactive |  | inactive
15 | CCc1cc(C2=C(C(=O)O)N(c3ccccc3C(F)(F)F)S(=O)(=O)c3ccccc32)cc2c1OCO2 |  | 21.4 µM (active) | 6.04 µM (active) | inactive |  | inactive |  | inactive |  | 
16 | O=C(NCC1CN(c2ccc(N3CCOCC3=O)cc2)C(=O)O1)c1ccc(Cl)s1 (stereo unspecified) |  |  | inactive | inactive |  | inactive |  | inactive |  | 
17 | CCOC(=O)C(=O)CCc1ccccc1 |  |  | inactive |  |  | inactive |  |  | inactive | inactive
